Compound activity deposited in PubChem BioAssay by National Center for Advancing Translational Sciences (NCATS).
HTT cytoprotect – qHTS Multiplex Assay to Identify Dual Action Probes in a Cell Model of Huntington: Cytoprotection (ATP) | PC12 HTT-Q103 induced, cytoprotection, ATP luminescence, 40 h | Potency, µM (doses to about 56.4 µM), inactives show cytoprotection (ATP increase), most hits filed as activators | 230,000 tested, 0.14% active; active = well fitted curve in the direction sought with a large enough effect; inconclusive = small, poorly fitted or top-dose-only effect, or another doubt; inactive = no such curve, though single readings can be large; an effect the other way counts as inactive or inconclusive; also: % of control where 0% means no effect; nearly all actives have a fitted effect of over 45% in size
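Huntington model: PC12 line, ecdysone-inducible HTTQ103 exon1–GFP, tebufenozide 100 nM. Test articles in a dose series. Endpoint luminescence from cellular ATP.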
JMJD2E inh – qHTS Assay for Inhibitors of Human Jumonji Domain Containing 2E (JMJD2E). JMJD2E catalytic domain, FDH-coupled NADH fluorescence (FDH is formaldehyde dehydrogenase). Potency, µM (top dose mostly 57.1 µM), inactives show top-dose activity change, negative = inhibition, actives largely listed as inhibitors. 230,000 tested, 1.6% active. AID 2147, 2009;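 also: 0% = wells with enzyme and -100% = buffer wells without enzyme; nearly all actives have a fitted effect of over 50% in size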
HTT aggregate – qHTS Multiplex Assay to Identify Dual Action Probes in a Cell Model of Huntington: Aggregate Formation (GFP); PC12 HttQ103-GFP aggregates, Acumen cytometry, 40 h; Potency, µM (highest dose often 46.1 µM), inactives show at the top dose activity change, negative = inhibition, actives largely listed as inhibitors; 220,000 tested, 1.1% active; AID 1688, 2009; active = well fitted curve in the direction sought with a large enough effect; inconclusive = small, poorly fitted or top-dose-only effect, or another doubt; inactive = no such curve, though single readings can be large; an effect the other way counts as inactive or inconclusive; also: % is scaled to controls: 0 for no effect and ±100 for the full control effect; nearly all actives have a fitted effect of over 60% in size
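Huntingtin Q103 exon 1–GFP aggregates in induced PC12 cells (100 nM tebufenozide) were quantified by cytometry from lysates, with compounds dosed in titration.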
Lamin A splicing – qHTS Assay for Modulators of Lamin A Splicing; HeLa LMNA splicing GFP/RFP minigene ratio, 48 h; Potency, µM (top dose mostly 46.1 µM), inactives show top-dose ratio change, negative = inhibition, usual class: inhibitors; 200,000 tested, 0.01% active; active = well fitted inhibition curve with a large enough effect in the signal ratio, with a control signal flat, not every such curve was filed as active; inconclusive = small, poorly fitted or top-dose-only effect, or effect the other way, or a change in a side signal; the % refers to the signal ratio; also: % is scaled to controls: 0 for no effect and ±100 for the full control effect
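S3 HeLa cells stably expressing lamin A-EGFP splicing minigene plus DsRed2, 600 cells/well, 48 h compound exposure at 37C. Laser-scanning cytometry; analysed as GFP (500-530 nm)/RFP (575-640 nm) total intensity ratio; 0.5% DMSO vehicle.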
HPGD inh – qHTS Assay for Inhibitors of HPGD (15-Hydroxyprostaglandin Dehydrogenase) | 15-hydroxyprostaglandin dehydrogenase [NAD(+)] (Homo sapiens), P15428 | purified HPGD, NADH fluorescence kinetic, PGE2 substrate | Potency, µM, for the others: at the highest dose activity change, negative = inhibition, hits mostly inhibitors | 150,000 tested, 4.3% active; also: % is scaled to controls: 0 for no effect and ±100 for the full control effect
Target sequence (P15428 whole entry, looked up): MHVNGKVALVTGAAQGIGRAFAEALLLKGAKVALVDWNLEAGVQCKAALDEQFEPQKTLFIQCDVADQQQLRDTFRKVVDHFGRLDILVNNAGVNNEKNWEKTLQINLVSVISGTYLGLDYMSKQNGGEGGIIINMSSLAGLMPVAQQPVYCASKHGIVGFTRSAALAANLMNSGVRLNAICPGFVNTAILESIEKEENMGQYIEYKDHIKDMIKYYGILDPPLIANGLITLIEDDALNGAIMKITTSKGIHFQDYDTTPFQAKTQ
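20 nM HPGD preincubated 15 min at room temperature with compound in 50 mM Tris-HCl pH 8, 0.01% Tween 20. Started with 1 mM NAD+ and 30 uM prostaglandin E2; NADH fluorescence (360/450 nm) read 5 times over 30-s intervals, last minus first.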
ALDH1A1 block – qHTS Assay for Inhibitors of Aldehyde Dehydrogenase 1 (ALDH1A1); Aldehyde dehydrogenase 1A1 (Homo sapiens), P00352; AID 1030, 2008; 220,000 tested, 7.3% active; Purified ALDH1A1, NADH fluorescence, propionaldehyde substrate; Potency, µM (titrated, usually from 75.3 µM), inactives show at the highest dose activity, negative = inhibition, actives largely listed as inhibitors;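 also: plate controls were no enzyme wells and a reference inhibitor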
Target sequence (P00352 whole entry, looked up): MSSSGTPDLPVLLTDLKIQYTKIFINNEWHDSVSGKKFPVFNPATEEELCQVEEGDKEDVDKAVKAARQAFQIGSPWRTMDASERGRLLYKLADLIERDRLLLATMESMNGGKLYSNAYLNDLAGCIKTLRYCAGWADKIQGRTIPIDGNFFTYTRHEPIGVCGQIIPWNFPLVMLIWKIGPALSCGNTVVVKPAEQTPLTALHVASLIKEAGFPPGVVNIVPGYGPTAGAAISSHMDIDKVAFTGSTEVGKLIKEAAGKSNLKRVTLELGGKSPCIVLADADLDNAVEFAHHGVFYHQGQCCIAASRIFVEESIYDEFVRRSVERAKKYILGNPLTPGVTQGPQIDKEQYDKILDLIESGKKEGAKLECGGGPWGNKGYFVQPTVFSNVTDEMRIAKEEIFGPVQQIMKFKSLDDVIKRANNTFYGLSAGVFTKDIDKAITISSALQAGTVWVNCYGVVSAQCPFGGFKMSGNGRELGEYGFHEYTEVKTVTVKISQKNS
Starred values were filed as active, the others as inactive; ? = inconclusive; . = not tested or not shown; ! = not active in a repeat; [ ] = remark or other dose. Hits are enriched below; roughly 9.2% of the tested compounds scored in any of these assays. Unless noted, calls follow the shape of the dose curve; as a rule, active = well fitted inhibition curve with a large enough effect (not every such curve was filed as active); inconclusive = small, poorly fitted or top-dose-only effect, or another doubt; inactive = no such curve, though single readings can be large or run the other way. Potency is read from the fitted curve at half-maximal effect.

SMILES | HTT cytoprotect | JMJD2E inh | HTT aggregate | Lamin A splicing | HPGD inh | ALDH1A1 block
Brc1ccc(C2C3=C(Nc4ncnn42)c2ccccc2OC3c2ccncc2)cc1 (stereo unspecified) | -61.4% | -19.6% | 10µM* | ? | -10.2% | 11.1%
COc1ccc(S(=O)(=O)N2CCN(c3cc(-c4ccccc4)nc4ncnn34)CC2)cc1 | 4.0%[10 µM] | ? | 12.6µM* | ? | ? | ?
O=C(c1cccc([N+](=O)[O-])c1)n1nc(-c2ccccc2)nc1NCc1ccccc1 | . | ? | ? | -8.5% | . | -11.3%
CN(C)c1ccc(NC(=S)c2ccccn2)cc1 | -51.3% | 17.8µM* | ? | ? | 25.1µM* | ?
C=C1OC(CO)(n2cnc3c(N)ncnc32)C(O)C1O (stereo unspecified) | 7.1% | . | . | . | -7.8% | -2.1%
COc1ccc(N=Nc2cnc(C)nc2-c2ccccc2)cc1 | 6.9%[10 µM] | -1.9% | -15.5% | ? | -24.2% | -12.6%
O=c1cc(-c2ccccc2)oc2c(O)c(O)ccc12 | -204.9% | 7.94µM* | . | . | 3.16µM* | 3.98µM*
O=C1CS/C(=C/C(=O)c2ccccc2)N1 | -10.1% | -6.9% | -7.3% | -2.6% | 20µM* | -6.5%
CCCC1CCC(=C(C#N)C(N)=O)CC1 (stereo unspecified) | -6.1%[10 µM] | 18.3% | -1.8% | 3.5% | -7.6% | -2.1%
CC(CC(=O)Nc1cc([N+](=O)[O-])ccc1Cl)c1ccccc1 (stereo unspecified) | -29.1% | 3.0% | -14.3% | 4.4% | -10.8% | -5.6%
O=c1c2c(-c3cccs3)csc2ncn1-c1ccccc1 | -7.3%[1.9 µM] | ? | -26.9% | -6.9% | -11.3% | ?
CC(=O)NC(c1ccccc1)c1cc([N+](=O)[O-])c2cccnc2c1O (stereo unspecified) | -42.3%[10 µM] | 15.8µM* | 2.82µM* | ? | . | ?
Cc1nc(CSc2nsc(/C=C/N(C)C)c2C#N)cs1 | -7.4% | -9.1% | -4.9% | 14.8%[46 µM] | . | 6.31µM*
N#CCCn1c(=O)c(-c2cc(F)cc(F)c2)nc2cnc(OCc3ccccc3)nc21 | -11.0% | . | . | . | ? | ?
COc1ccc(CC2(CO)CCN(S(=O)(=O)c3sccc3C)CC2)cc1 | 16.4%[10 µM] | 4.3% | 10.6%[9.22 µM] | . | . | 8.91µM*
Cc1ccc2c(c1)CCCN2C(=O)c1ccco1 | -16.6% | 3.6% | 2.51µM* | 3.4% | -5.4% | -8.0%
O=C(CN1CCOCC1)Nc1ccc(Oc2ccc(NC(=O)CN3CCOCC3)cc2)cc1 | -25.8%[0.074 µM] | 6.9% | -3.0% | 10.0% | ? | 17.8µM*
O=C(NCC(c1cccnc1)N1CCc2ccccc2C1)C(=O)Nc1ccccc1 (stereo unspecified) | . | . | . | -0.4%[46 µM] | . | .
Cc1cc(C(=O)COC(=O)C2=NNC(=O)CC2)c(C)n1-c1ccccc1 | -21.7% | -0.9% | -19.0% | 7.4% | -19.1% | 15.8µM*
O=[N+]([O-])c1ccc(N=Cc2sc3ccccc3c2O)cc1 | . | ? | -0.1% | ? | -5.4% | ?
Cc1cc(C)nc(N/N=C2/CCCC/C2=C\c2ccccc2)n1 | -55.4%[10 µM] | 22.9% | 4.47µM* | ? | . | -21.2%
Cn1c(CNC(=O)c2ccc(Cl)cc2)nnc1SCC(=O)Nc1sc2c(c1C#N)CCCC2 | -0.8% | 5.1% | -16.5% | 26.1% | -8.9% | ?
S=c1cnc2ccccc2[nH]1 | -3.5% | 11.2µM* | -3.8%[9.22 µM] | -0.3%[46 µM] | . | 3.16µM*
COc1cc([C@@H]2c3cc4c(cc3[C@@H](OC3OC5COC(C)OC5C(O)C3O)[C@H]3COC(=O)[C@H]23)OCO4)cc(OC)c1O (stereo partly specified) | -141.4% | . | . | . | . | -1.4%
COc1ccc(CCNC(=O)C(=O)NCCOc2ccccc2Cl)cc1OC | 22.0%[10 µM] | -2.9% | 6.3% | -9.1% | -8.3% | ?
SMILES | HTT cytoprotect | JMJD2E inh | HTT aggregate | Lamin A splicing | HPGD inh | ALDH1A1 block
COC(=O)CNC(=O)[C@@]1(C)C=C[C@@H](Cc2ccccc2)N1C(C)=O | -14.2% | -10.7% | . | . | 10µM* | 22.4µM*
O=C(CN1CCN(S(=O)(=O)c2ccc(F)cc2)CC1)c1ccc(O)c(O)c1 | -17.1% | 4.47µM* | -21.6% | . | . | ?
O=C1/C(=C/c2ccccn2)SC(=S)N1Cc1ccccc1 | 33.5%[10 µM] | 1.1% | 0.3%[9.22 µM] | . | . | .
Cc1cc2c(C)nc(Cc3ccccc3)nc2o1 | 1.7% | 1.0% | -13.5% | 2.2% | -29.6% | 8.91µM*
S=C(Nc1cc(Cl)ccc1Cl)Nn1cnnc1 | -18.5%[10 µM] | 1.8% | -4.4%[9.22 µM] | . | . | .
COc1cc(/C=N/NC(=S)NC2CC3CCC2C3)ccc1O (stereo unspecified) | -8.1%[10 µM] | -9.7% | -4.8%[9.22 µM] | ? | . | 17.8µM*
COc1cc(C(=O)O)ccc1OCC(=O)N1CCOCC1 | -4.0% | 3.3% | -2.3% | 2.0% | -0.4% | 0.3%
O=Cc1ccc(N2CCCC2)c([N+](=O)[O-])c1 | -12.6% | -20.1% | 5.3% | 8.3%[46 µM] | . | ?
Cc1cccc(N=Cc2c(O)cc(C)oc2=O)c1 | . | ? | 12.7% | . | . | ?
Cc1ccc(C(=O)NCc2nnc(SCC(=O)Nc3sc4c(c3C#N)CCCC4)n2C)cc1 | 4.4% | 5.1% | 20.2% | 9.0% | -32.8% | 14.1µM*
CC(C)C[C@H](NC(=O)[C@@H]1Cc2ccccc2CN1C(=O)OC(C)(C)C)C(=O)NCC1CCC(C(=O)O)CC1 (stereo partly specified) | 11.9%[10 µM] | 25.1µM* | 18.4%[9.22 µM] | 12.7%[46 µM] | . | .
Cc1ccc(NC(=O)Cn2nnc(-c3ccccc3-n3cnnn3)n2)c(C)c1 | -17.2% | -0.8% | -16.2% | . | . | -4.6%
COc1nc(N/N=C/c2cc3c(cc2Br)OCO3)nc(N2CCOCC2)n1 | 8.3% | 1.3% | 8.9% | -1.0% | . | 7.94µM*
COc1cccc(C(=O)Oc2ccccc2/C=C\C(=O)c2cc3ccccc3o2)c1 | 15.8%[10 µM] | -2.4% | 5.0% | ? | -29.8% | -9.8%
Cc1nc(N2CCOCC2)nc(N2CCCCC2C)c1[N+](=O)[O-] (stereo unspecified) | -12.3%[10 µM] | -1.8% | 6.0%[9.22 µM] | . | . | .
CCCN1C=CC(=CC=C(C#N)C#N)C=C1 | -4.8%[10 µM] | -0.8% | -11.9%[9.22 µM] | . | . | ?
CCOc1ccc(C(=O)Nc2cc(-c3nc4ccccc4[nH]3)ccc2C)cc1[N+](=O)[O-] | -44.3% | 2.6% | -20.7% | 2.5% | -26.0% | ?
CS(=O)(=O)N1CCC[C@@]2(CCN(Cc3ccccc3)C2)C1 | 23.9% | . | . | . | -7.8% | -0.1%
